# Results published in ChEMBL document CHEMBL4513216, “Probing the Open Global Health Chemical Diversity Library for Multistage-Active Starting Points for Next-Generation Antimalarials” (ACS Infect Dis, 2020).
# Out of some 65,000 compounds screened, about 2,100 (3.2%) showed an effect of 50% or more. The median lay at about -52%. The entries come from a sample that favours strong results as a whole.
# System: Plasmodium falciparum
# Test: Screen against P. falciparum Asexual Blood Stage (ABS), at 5uM
# Type: functional, Dd2
# Settings: tested at 5 uM
row,SMILES,INHIBITION [%]
1,Cc1ccc(N2CC[C@@H]3CN(Cc4c[nH]cn4)C[C@@H]3C2)nn1,-66.7
2,CCNC(=O)[C@H]1CN(Cc2ccccc2)C[C@@H]1C(=O)c1ccccc1,-76.3
3,CCOCC(O)CN1CCN(C(=O)Cc2ccccc2C)CC1 (stereo unspecified),-143
4,CCC1CNCc2cc3c(OC)ccc(OC)c3nc2O1 (stereo unspecified),-11
5,COCCO[C@H]1COCCN(C2CCN(C)CC2)C1,-110
6,Cc1nc(CN2CCCC2Cn2ccnc2C(C)C)nc2ccccc12 (stereo unspecified),77.3
7,CO[C@@H]1CC[C@H]2[C@H]1OCCN2CC1CC1,-30.3
8,Cc1ccnc(CC(C)N(C)Cc2ccc3c(c2)CCO3)c1 (stereo unspecified),-33.2
9,CCN1C[C@H]2CCN(Cc3ccncc3)C(=O)[C@@H]2C1,-66.4
10,CC(C)N(C)Cc1cncc2c1CCN(CC1CC1)C2,-87.9
11,CN(C)c1nccc(N(C)C2CCN(CC3CCOC3)CC2)n1 (stereo unspecified),-4.08
12,c1ccc(C2CN(C3CC3)CC3(CCN(Cc4cscn4)CC3)C2)cc1 (stereo unspecified),80.4
13,CC(C)CCN1C[C@@H]2OCCN(c3ncc(F)cn3)[C@@H]2C1,-2.26
14,CCn1cc(CN2CCCC(COc3ccccc3F)C2)cn1 (stereo unspecified),72.7
15,COc1ncccc1CN1C[C@H]2CCN(c3ncccn3)C[C@H]2C1,-39
16,COCCNc1nc2c(c(NCc3cnc(C)c(C)c3)n1)CCNCC2,-67.4
17,Cn1c(=O)n(C)c2cc(C3SCC(=O)Nc4ccsc43)ccc21 (stereo unspecified),-86.5
18,CN1CCN(C[C@H]2CN3CC[C@H]2C[C@@H]3CNC(=O)c2ccco2)CC1,-59.7
19,COc1cc(F)ccc1C(C(=O)O)N(C)CCN1CCCC1 (stereo unspecified),72.3
20,Cc1ccc(N2C[C@H]3CCN(Cc4ccncc4)C[C@H]3C2)nn1,-4.71
21,CN(C)CCN(C)C(=O)Cc1ccc2c(c1)OCCO2,-12.9
22,CC1=N[C@@]2(CC[C@@H]3CN(Cc4ccccc4C)C[C@@H]32)C(=O)N1CC1CC1,85.1
23,Cc1cc(CC(=O)N2CCN(C)[C@@H]3CS(=O)(=O)C[C@@H]32)ccc1F,-54.5
24,c1cncc(CO[C@H]2CN(Cc3ccco3)[C@@H]3COC[C@H]23)c1,-14.4
25,CN(C)c1ncc2c(n1)C1(CCN(Cc3ccccc3)C1)COC2 (stereo unspecified),27.6
26,COc1cc(CNC(C)Cn2cccn2)cc(Cl)c1OC (stereo unspecified),-35.2

row,SMILES,INHIBITION [%]
1,COc1nc(N2CCNCC2)ncc1Br,23.8
2,Cc1noc(C)c1CN1CC[C@H]2C[C@H](c3nccs3)O[C@@H]2C1,-8.14
3,Cc1cccc(N2CCN(C(=O)CCc3c(C)noc3Cl)CC2)c1,86.3
4,COc1ncccc1CN1C[C@@H]2OCCN(CCN(C)C)[C@@H]2C1,-3.36
5,Cc1cnn(CC2CCCN2Cc2cn3ccsc3n2)c1 (stereo unspecified),81.3
6,COc1cc(CNC(C)Cn2cccn2)cc2c1OCO2 (stereo unspecified),-32.2
7,CN1CCCc2c1nc1c(c2N)CCCC1,75.8
8,Cc1cc(CN2C[C@@H]3CCCO[C@@H]3[C@H](N(C)C(C)C)C2)no1,-18.2
9,CN(CCO)C[C@@H]1CN(C2CCN(c3ccccc3Cl)CC2)C[C@@H]1CO,79.5
10,Cc1ccc(CNC2CCN(CCc3ccncc3)CC2)cc1C,86.9
11,Cc1oc(-c2ccco2)nc1CC(=O)N1CCN(CC(C)(C)O)CC1,-109
12,CC(C)NC(=O)[C@H]1CN(Cc2ccccc2)C[C@@H]1C(=O)c1ccccc1,-90.6
13,CC(Cn1ccnc1)NCc1ccc2nonc2c1 (stereo unspecified),-108
14,O=C1NCC[C@]12CN(Cc1ccncc1)C[C@H]2c1ccccc1,-70.3
15,CC/C=C(/C)C(=O)NS(=O)(=O)c1ccc(C#N)c(C(F)(F)F)c1,-159
16,CS(=O)(=O)N1CCOCC2(CN(Cc3ccccn3)CCO2)C1 (stereo unspecified),-46.3
17,c1cnc(N2CCOC3(COCCN(Cc4cc[nH]n4)C3)C2)nc1 (stereo unspecified),-27.9
18,Cc1nc(CN2CCCCC2Cn2cccn2)nc2ccccc12 (stereo unspecified),70.4
19,Fc1ccc(CN2CCO[C@H]3[C@H](Oc4ccccn4)CC[C@@H]32)cc1,-29
20,COC(=O)N1C[C@@H]2CC[C@H]1CN(Cc1ccncc1)C2,-81.6
21,CO[C@H]1CN(Cc2ccc(C)o2)[C@@H]2CCCO[C@H]12,11.8
22,COc1cc(F)ccc1C(C(=O)O)N(C)CCN1CCOCC1 (stereo unspecified),80.7
23,Fc1cnc(N2CCCC3(CCN(Cc4ccsc4)C3)C2)nc1 (stereo unspecified),87.6
24,COc1ccc(CN2CCC3(CCCN(c4ncc(F)cn4)C3)C2)cc1 (stereo unspecified),87.1
25,Cc1nn(C)c2ncc(S(=O)(=O)N3CCCN4CCCC4C3)cc12 (stereo unspecified),-18.1
